# From publication PMC4336329 (PLoS ONE, 2015)
# Screen size: about 310,000 compounds; about 14,000 (4.5%) showed an effect of 50% or more. Effects have a minus sign here. The sample holds strong results, similar compounds and a random draw of the others, so the mix is not that of the screen.
# Target: human ether-à-go-go-related gene (hERG) potassium channel (human, UniProt Q12809)
# Assay: primary screen, population patch clamp on CHO cells stably expressing hERG; higher = less effect of the substance
# 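Also: peak tail current of the secondary pulse compared with the same well before compound.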
# Sequence of human ether-à-go-go-related gene (hERG) potassium channel (Q12809 whole entry, looked up): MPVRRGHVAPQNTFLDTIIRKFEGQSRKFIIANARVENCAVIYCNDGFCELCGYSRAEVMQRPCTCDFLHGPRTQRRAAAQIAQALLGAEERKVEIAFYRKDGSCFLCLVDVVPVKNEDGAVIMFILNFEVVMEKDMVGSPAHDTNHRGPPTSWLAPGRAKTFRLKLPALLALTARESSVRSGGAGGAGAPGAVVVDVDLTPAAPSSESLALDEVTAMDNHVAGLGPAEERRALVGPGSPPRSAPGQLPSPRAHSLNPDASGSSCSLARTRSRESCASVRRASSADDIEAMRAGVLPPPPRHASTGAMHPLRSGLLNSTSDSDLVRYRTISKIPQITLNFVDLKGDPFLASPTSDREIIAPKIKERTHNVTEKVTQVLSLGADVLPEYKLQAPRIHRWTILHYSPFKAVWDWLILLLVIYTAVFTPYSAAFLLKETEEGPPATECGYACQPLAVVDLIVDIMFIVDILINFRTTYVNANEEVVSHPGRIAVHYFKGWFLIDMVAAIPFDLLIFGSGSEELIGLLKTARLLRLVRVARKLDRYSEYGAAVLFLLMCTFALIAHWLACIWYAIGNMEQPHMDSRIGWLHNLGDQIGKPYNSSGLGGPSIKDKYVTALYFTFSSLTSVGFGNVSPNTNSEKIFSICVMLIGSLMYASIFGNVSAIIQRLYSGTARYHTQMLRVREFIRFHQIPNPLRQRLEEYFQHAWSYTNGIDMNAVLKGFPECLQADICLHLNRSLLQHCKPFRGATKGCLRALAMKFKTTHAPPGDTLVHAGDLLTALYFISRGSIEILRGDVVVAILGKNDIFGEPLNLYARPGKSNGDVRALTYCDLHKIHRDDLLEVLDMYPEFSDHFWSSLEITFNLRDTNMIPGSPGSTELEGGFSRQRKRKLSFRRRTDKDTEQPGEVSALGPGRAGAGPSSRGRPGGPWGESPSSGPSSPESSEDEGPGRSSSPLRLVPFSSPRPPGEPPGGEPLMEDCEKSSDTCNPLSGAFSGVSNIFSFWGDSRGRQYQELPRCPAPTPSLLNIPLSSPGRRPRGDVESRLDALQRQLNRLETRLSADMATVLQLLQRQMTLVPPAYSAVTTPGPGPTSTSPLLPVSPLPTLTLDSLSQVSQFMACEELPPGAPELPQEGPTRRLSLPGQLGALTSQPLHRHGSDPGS
row,Compound,"hERG current change (%, negative = inhibition) at 10uM [%]"
1,CCOC(=O)N1CCC(NC(=O)C2CCCN(Cc3nc(-c4cccc(Cl)c4)oc3C)C2)CC1 (stereo not drawn),-72.2
2,COc1ccc(COC(=O)C2CC(=O)N(Cc3ccc(C)cc3)C2)cc1 (stereo not drawn),-58.3
3,CC(C)(C)C1CCc2c(sc(NC(=O)c3cccs3)c2C(=O)N2CCCCC2)C1 (stereo not drawn),7.32
4,NC1=NC(=Nc2ccc(Cl)cc2)c2ccccc21,-3.81
5,CCc1nnc(NC(=O)CN2CCN(C(=O)c3ccccc3)CC2)s1,14.7
6,O=C1NC(=O)/C(=C\c2ccc(OCc3cccc(C(=O)O)c3)c(Cl)c2)N1,20.1
7,CC(C)CNc1nc(S(=O)(=O)c2ccccc2)c(Cl)s1,-11.5
8,O=c1cc(-c2ccc([N+](=O)[O-])cc2)c2cc3c(cc2[nH]1)OCCO3,-12
9,O=C(NCc1ccc(Cl)cc1)C1CCN(S(=O)(=O)c2ccccc2)CC1,13
10,COc1cc(NC(=O)c2ccccc2)c(OC)cc1NC(=O)CN1C(=O)NC2(CCCCC2C)C1=O (stereo not drawn),-49.8
11,COc1cc(NC(=O)C(C)Oc2ccccc2)cc(OC)c1 (stereo not drawn),-2.9
12,CC(CN1CCN(C/C=C/c2ccccc2)CC1)c1ccccc1.O=C(O)C(=O)O (stereo not drawn),-59.6
13,O=C(NCc1ccc2c(c1)OCO2)c1cc(-c2ccccn2)nc2ccccc12,4.41
14,O=C(CSc1nnc(-c2ccccc2Cl)o1)Nc1ccccn1,14.9
15,CCOc1ccccc1C(=O)N(C)CC(=O)Nc1ccc(OC)cc1,12
16,Cc1cccn2c(=O)c(/C=C(\C#N)S(=O)(=O)c3ccccc3)c(N3CCN(c4ccccc4)CC3)nc12,9.12
17,COc1ccc(C(=O)Nc2ccccc2N2CCN(C(=O)C(C)C)CC2)cc1Cl,-30.9
18,Cc1cc(C)cc(NC(=O)CSc2ccc(-c3ccco3)nn2)c1,-28.8
19,CC(C)(C)C(=O)Nc1ccc(S(=O)(=O)N2CCCC2)cc1,4.25
20,Cc1cc(C)nc(Oc2ccc(Br)cc2Br)n1,19.1
21,COc1ccc(NC(=O)Nc2cccc(Cl)c2Cl)c(OC)n1,3.16
22,CN(C)S(=O)(=O)c1ccc(NC(=O)c2ccc(Br)o2)cc1,-9.84
23,C=C(C)C1CC=C(CN2CCC(O)CC2)CC1 (stereo not drawn),-6.28
24,COc1ccc(S(=O)(=O)Nc2ccc(C(F)(F)F)cc2)cc1OC,-12.4
25,CCCOC(=O)c1ccc(NC(=O)c2ccccc2OC)cc1,4.44
26,Cc1ccc(Cn2c(=O)c3ccccc3n3c(CCC(=O)O)nnc23)cc1,10.9
27,CCOc1ccc(S(=O)(=O)N(CC)CC)cc1NC(=O)CSCc1c(C)noc1C,-67.2

row,Compound,"hERG current change (%, negative = inhibition) at 10uM [%]"
1,CS(=O)(=O)c1ccc(Cl)c(NC(=O)COC(=O)c2ccc(-n3cnnn3)cc2)c1,-7.82
2,Cc1nn(-c2ccc(Cl)cc2)c(N)c1C(O)(CSc1nccn1C)C(F)(F)F (stereo not drawn),-22.9
3,COC(=O)c1cn(NC(=O)Cc2cccc(OC)c2)c(=O)c2ccccc12,12
4,CC(C)CN(C(=O)COC(=O)C1CC1)c1c(N)n(Cc2ccccc2)c(=O)[nH]c1=O,13
5,O=C(c1ccccc1)N1CCN(CC(O)COc2ccc(Br)cc2)CC1 (stereo not drawn),-64.9
6,CCOc1ccccc1C(=O)NCC(=O)NC(C)c1ccc(-n2ccnc2)cc1 (stereo not drawn),-70.9
7,COc1ccc(NC2=C(NC(C)=O)C(=O)c3ccccc3C2=O)cc1,13.5
8,CC(OC(=O)CCN1C(=O)c2cccc([N+](=O)[O-])c2C1=O)C(=O)Nc1cc(Cl)cc(Cl)c1 (stereo not drawn),-68.6
9,COC(CNC(=O)c1ccc2c(c1)ncn2-c1cc(C)cc(C)c1)OC,-22.5
10,COc1cc(Cl)ccc1OCc1cc(C(=O)NC(C)Cc2cnccn2)no1 (stereo not drawn),-53.8
11,Cc1nc(NNC(=O)c2ccccc2)cc(-c2ccccc2)n1,3.7
12,Cc1[nH]c2ccccc2c1C(=O)C(=O)NCC1CCCO1 (stereo not drawn),6.3
13,Cc1ccc(S(=O)(=O)N2CCC(C(=O)NCCc3ccccc3)CC2)cc1,-0.42
14,CC(=O)Nc1ccc(CN2CCCC(C(=O)c3cccc(C(F)(F)F)c3)C2)cc1 (stereo not drawn),-20.7
15,Cc1cc(S(=O)(=O)N2CCCC(N(C)CCc3ccccn3)C2)c(C)s1 (stereo not drawn),-46.6
16,Cc1sc(NC(=O)Cc2ccc3c(c2)OCO3)nc1-c1ccc2c(c1)CCN2C(=O)c1ccccc1F,-0.586
17,COc1ccc(N2CCN(CCCNC(=O)C3(S(=O)(=O)c4ccc(Cl)cc4)CC3)CC2)cc1,-61.5
18,Cc1cc(NC(=O)CCC(=O)N(CC(=O)NC2CCCC2)c2ccc(Cl)cc2)no1,-16.7
19,c1ccc(Cn2ncc3c(Nc4ccccc4)ncnc32)cc1,6.01
20,O=C(O)c1cc(-c2cccs2)[nH]n1,15.5
21,COc1cc(NC(=O)COC(=O)CCCC2=NS(=O)(=O)c3ccccc3N2)cc(OC)c1,14.4
22,CCOC(=O)C1(CCOc2ccccc2)CCN(Cc2ccc(O)c(OC)c2)CC1,-75.4
23,Fc1ccc(CNc2ccc(N3CCN(Cc4ccccc4)CC3)cc2)cc1,-30.1
24,CC(C)OC(=O)Cn1nnc(-c2ccccc2)n1,0.0206
25,COc1cc(OC)nc(NC(=S)NC(=O)c2ccccc2)n1,23.1
26,COc1ccc(C)cc1Nc1n[n+](-c2ccccc2)c(-c2ccc(C(=O)O)cc2)s1.[Cl-],18
27,COc1ccc(N2CCN(CC(O)COC(c3ccccc3)c3ccccc3)CC2)cc1 (stereo not drawn),-64.9
